# Hits are enriched below; roughly 2.8% of the tested compounds scored in any of these assays.
# TWEAK Fn14 block: TWEAK-Fn14 signaling inhibition. TWEAK-stimulated Fn14 reporter cells, luciferase luminescence, 8 h. inhibition, % at 10 µM. 360,000 compounds, 2% hits; in the data active = inhibition above about 50%
# TROY NFkB inh: inhibitors of TROY-dependent NF-kB signaling | Q293 LMP1-TROYcd NF-kB luciferase reporter, 4 h | inhibition, % at 10 µM | 360,000 compounds, 0.98% hits;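 active = compounds whose plate-normalised and pattern-corrected inhibition of the luciferase reporter signal at the single screening dose is 50% or more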
# PAX8 inh HTS: inhibitors of PAX8 transcriptional activity in RMG-I cells; RMG-I TPO-luciferase reporter, SteadyGlo, 24 h; inhibition, % at 12.6 µM; 360,000 compounds, 1.2% hits; AID 652154;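 active = mean replicate inhibition at least 60% with every replicate also reaching 60%; inconclusive = only one of the two criteria is met; inactive = mean below 60% and not all replicates reaching 60%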;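 note: luciferase light reporting Pax8 driven TPO promoter activity; plate controls were median of neutral control wells for no effect and mitoxantrone controls for full effect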
# LGR2 antag: Drosophila LGR2 receptor signaling inhibition | 380,000 compounds, 0.35% hits | inhibition, % at 9.99 µM | HEK293 LGR2, CRE-luciferase, bursicon-stimulated, 4 h | AID 720647;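 active = drop in luminescence signal, shown as inhibition above about 50% in the replicate tests, limit read from the data, passing the limit was not always enough; inconclusive = probably only some replicates passing the limit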;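 note: agonist challenge used bursicon conditioned medium at about half maximal strength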
# EWS-Fli inh: inhibitors of EWS/Fli oncoprotein transcriptional activity; A673 NR0B1-luciferase reporter, viability-normalised; inhibition, % at 12.6 µM; 350,000 compounds, 0.67% hits;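 active = mean inhibition of at least 50% after viability correction, with every replicate also passing that limit; inconclusive = mean reaches 50% but only one of two replicates passes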;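 note: firefly luciferase signal divided by Alamar Blue viability fluorescence both relative to DMSO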
# * = called active by the depositor; ? = inconclusive; · = no result given.
SMILES,TWEAK Fn14 block,TROY NFkB inh,PAX8 inh HTS,LGR2 antag,EWS-Fli inh
NS(=O)(=O)c1ccc(N2N=C(c3ccccc3)CC2c2ccccc2Br)cc1 (stereo unspecified),12,26,-9,9,-10
CN1C(=O)c2cc(NS(C)(=O)=O)ccc2OC[C@H]2O[C@@H](CC(=O)NC3CCCCC3)CC[C@H]21,·,·,-17,-18,-5
CCCN(C)C[C@H]1OCCCC[C@@H](C)Oc2ccc(NC(=O)CCCN(C)C)cc2C(=O)N([C@@H](C)CO)C[C@H]1C,·,·,2,-2,3
Cc1ccc(OCC(=O)N2CCN(c3nnc(-c4ccc(C)cc4)c4ccccc34)CC2)cc1,51*,59*,·,·,·
O=C(Cc1ccccn1)NCC[C@@H]1CC[C@@H](NC(=O)Nc2ccc(Cl)cc2)[C@@H](CO)O1,·,·,·,-1,·
CCC1CSC(Nc2ccc(C(=O)/C=C/c3ccc(Br)cc3)cc2)=N1 (stereo unspecified),57*,-16,-6,4,-7
CN(C)c1ccc(Nc2nc(N)c([N+](=O)[O-])c(N3CCOCC3)n2)cc1,26,70*,12,23,-11
CCn1c(C)nc2cc(C(=O)NNC(=S)Nc3ccccc3)ccc21,71*,78*,-128,-55,-52
C[C@H]1CN([C@@H](C)CO)C(=O)c2cc(C#Cc3ccncc3)cnc2O[C@H]1CN(C)C(=O)c1ccccc1F,·,·,-8,-4,-3
O=C(NCC[C@H]1CC[C@@H](NS(=O)(=O)Cc2ccccc2)[C@@H](CO)O1)C1CC1,·,·,2,-10,1
O=C(OCn1ncc(Cl)c(Cl)c1=O)c1ccccc1Cl,104*,73*,·,·,·
COc1cc(C=C(C(C)=O)C(C)=O)ccc1O,-19,-13,4,·,·
CN(C)c1ccc2c(c1)[C@@H]1C[C@H](CC(=O)NCc3ccc(Cl)cc3)O[C@H](CO)[C@@H]1O2,·,·,-1,-2,-1
O=c1cc(-c2ccccc2)[nH]c2ccc(F)cc12,4,-1,11,5,58*
Cc1ccsc1CNc1ncnc2ccc(-c3c(C)noc3C)cc12,81*,44,-42,4,37
O=C(C[C@H]1C[C@H]2c3cc(NC(=O)Cc4ccncc4)ccc3O[C@H]2[C@H](CO)O1)NCc1ccccn1,·,·,-9,-13,3
COC(=O)c1cc(NC(=O)c2cc3ccccc3o2)cc(C(=O)OC)c1,-43,11,-17,0,8
N/C(=N\OC(=O)c1ccccc1Cl)c1ccccn1,102*,70*,·,95*,54*
C[C@H]1CN([C@@H](C)CO)C(=O)c2cc(C3=CCCC3)cnc2O[C@H]1CN(C)C(=O)Cc1ccncc1,·,·,-12,-4,-12
CCCN1C(=O)/C(=C/c2ccc(C)s2)SC1=Nc1ccc(OC)cc1,8,0,·,-7,·
Cc1ccccc1S(=O)(=O)N1[C@H](CO)[C@@H](c2ccc(C#CC3CC3)cc2)[C@@H]1C#N,·,·,64*,11,13
COc1ccc(/C=N/Nc2nc3ccccc3o2)cc1O,72*,-26,-55,·,·
CCOC(=O)N1CCN(C(=O)C2CCC(CNS(=O)(=O)c3ccc(Cl)cc3)CC2)CC1 (stereo unspecified),51*,·,·,·,·
CC(C)c1ccc(C2c3[nH]c4ccccc4c3C[C@H]3C(=O)N(c4ccccc4C(=O)N4CCC[C@H]4C(=O)O)C(=O)N23)cc1 (stereo partly specified),44,67*,·,-32,-27
CS(=O)(=O)c1ccc(S(=O)CC(=O)OCc2ccccc2)c([N+](=O)[O-])c1 (stereo unspecified),90*,56*,107*,·,64*
SMILES,TWEAK Fn14 block,TROY NFkB inh,PAX8 inh HTS,LGR2 antag,EWS-Fli inh
COc1ccc(S(=O)(=O)Nc2ccc3c(c2)C(=O)N([C@@H](C)CO)C[C@@H](C)[C@@H](CN(C)S(=O)(=O)c2ccc(C)cc2)OCCCC[C@@H](C)O3)cc1,·,·,67*,11,-11
Cc1ccc(Cl)cc1NC1=C/C(=N\S(=O)(=O)c2cccs2)c2ccccc2C1=O,100*,71*,104*,105*,45
O=C(COC(=O)c1c2c(nc3ccccc13)/C(=C\c1cccs1)CCC2)Nc1ccccc1,42,6,86*,29,-16
Cc1ccc(S(=O)(=O)Nc2ccc3c(c2)C(=O)N([C@H](C)CO)C[C@H](C)[C@H](CN(C)C(=O)NC2CCCCC2)O3)cc1,·,·,14,-6,5
C[C@H]1CN([C@@H](C)CO)C(=O)Cc2cc(N(C)C)ccc2O[C@@H]1CN(C)C(=O)Nc1ccc(F)cc1,·,·,5,5,-4
O=C(N/N=C/c1cn(-c2cccs2)nc1-c1ccccc1)c1ccccc1O,91*,62*,23,74*,·
C[C@H]1CN([C@@H](C)CO)C(=O)CCCn2nncc2CO[C@H]1CN(C)Cc1cccc2c1OCCCO2,·,·,·,-9,4
CNC(=O)c1ccsc1NC(=O)c1ccc(S(=O)(=O)N2CCCc3ccccc32)cc1,76*,48,42,10,7
CO[C@@H]1CN(C)C(=O)c2cc(NC(=O)NC3CCCCC3)ccc2OC[C@H](C)N(C)C[C@@H]1C,·,·,5,-6,6
COc1ccccc1CN1[C@@H]2c3ccc(C4=CCCC4)c(=O)n3C[C@H]1[C@H](CO)[C@H]2C(=O)N(C)C,·,·,8,6,2
COc1ccc(CN2C(=O)C(C)Nc3ncnc(N4CCOCC4)c32)cc1 (stereo unspecified),1,4,69*,-7,16
Cc1ccc(NC(=O)CSc2ncnc3ccccc23)cc1S(=O)(=O)N1CCOCC1,71*,53*,-3,27,4
O=S(=O)(/N=C/c1ccccc1O)c1cccs1,7,-11,·,·,·
Cc1ccc(/C=N/NC(=O)c2cc3c(ccc4ccccc43)o2)o1,-14,73*,·,2,-28
Cn1c(=N)n(CC(=O)c2ccc(Br)cc2)c2ccccc21,36,14,-35,-104,10
CCOC(=O)c1ccc(NC(=O)C2CCCN(S(=O)(=O)c3ccc(F)cc3)C2)cc1 (stereo unspecified),58*,45,·,·,·
CCCNC(=O)N1C[C@H](C)[C@@H](OC)CN(C)C(=O)c2ccc(NC(=O)CCC)cc2OC[C@@H]1C,·,·,·,-21,-9
O=C(CN1CCOCC1)Nc1nc(-c2ccc3c(c2)CCN3S(=O)(=O)c2ccccc2)cs1,53*,47,·,12,·
CC1CCN(CCCOc2ccc(OCc3ccccc3)cc2)CC1,-26,-23,·,-19,·
N#C[C@H]1[C@H](c2ccccc2-c2cccc(F)c2)[C@@H](CO)N1C(=O)C1CCOCC1,·,·,3,10,21
CNC(=O)C[C@H]1CC[C@H]2[C@@H](COc3ccc(NC(=O)NCc4ccccc4)cc3C(=O)N2C)O1,·,·,11,23,3
COc1ccc(-c2cc(CCCC(=O)NCCc3cc(OC)ccc3OC)no2)cc1,24,18,·,6,·
O=C(CSc1nnc(-c2ccccc2)o1)Nc1ccccc1F,57*,-4,26,24,78*
C[C@@H]1CCCCO[C@@H](CN(C)Cc2ccc3c(c2)OCO3)[C@@H](C)CN([C@@H](C)CO)C(=O)c2cc(NC(=O)Nc3ccc(C(F)(F)F)cc3)ccc2O1,·,·,77*,27,4
CCOC(=O)/C(C#N)=C1/C=C(C)NC(c2ccccc2O)=N1,57*,54*,·,14,·
O=C(c1ccccc1F)N1CCCC(C(=O)N2CCN(c3ccccc3)CC2)C1 (stereo unspecified),19,8,12,-3,-4

# Source: PubChem
